# In the supplement of paper PMC6555819:
# How the values were obtained:
# Assay in all cases: PBM binding z-score (relative to random genomic background probes); higher = stronger binding; sequences stand for … in GC…GCGATTGACAGCGTAGAATGAAGG
# [1] = system: RARb homodimer (NR concentration 270 nM)
# In short: (§1)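 Probes were double-stranded and carried 34-nt variable regions with direct-repeat seeds, single-nucleotide variants, half-site ablations and random human genomic background sequences, printed on custom Agilent 4×180K protein-binding microarrays. Arrays were incubated 1 h with ligand-free nuclear receptor dimers in PBS pH 7.4, 2% milk, 0.02% Triton X-100, 1 mM DTT, 0.2 mg/mL BSA and 0.4 mg/ml salmon testes DNA. Antibodies against each partner (one per run) detected binding, and scanned fluorescence was regression-normalized. Binding z-scores use the random background probes as reference.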
# [2] = system: RARg:RXRa (NR concentration 270 nM, RXRa partner concentration 90 nM)
# In short: as §1
# [3] = system: RARg homodimer (NR concentration 270 nM)
# In short: as §1
# [4] = system: RXRa DBDmut IVT, anti-RXR (DBD mutation: RXRa K156A/R161A, NR concentration 90 nM)
# In short: as §1
# [5] = system: RXRa homodimer (NR concentration 180 nM)
# In short: as §1
# [6] = system: THRa:RXRa (NR concentration 90 nM, RXRa partner concentration 90 nM)
# In short: as §1
# [7] = system: THRa homodimer (NR concentration 90 nM)
# In short: as §1
# [8] = system: VDR homodimer (NR concentration 270 nM)
# In short: as §1
Sequence,PBM binding z-score [1],PBM binding z-score [2],PBM binding z-score [3],PBM binding z-score [4],PBM binding z-score [5],PBM binding z-score [6],PBM binding z-score [7],PBM binding z-score [8]
ATCTCTATGTAACAAGTTCAGTGAAAGAGAGGAC,1.49,0.833,1.3,0.923,0.533,0.782,0.323,2.17
CTCGAAAGGTCGTGCTCAGGTAAGTATACCAAAC,2.92,4.8,4.35,2.12,5.15,3.62,0.655,1.17
TCTATTAGTTGATTAGGGCAACCGCAACAGCGGA,0.671,0.648,0.445,0.932,0.721,0.679,0.272,0.125
GATACAGGGTCAAAGCCAGAGTACGCGTATTGAT,2.86,5.42,4.41,3.04,5.84,3.25,0.312,2.99
GCGACTGGTGCATCAGCAGGTTACCATAACTTAA,0.107,-0.0711,-0.351,-0.127,-0.12,0.163,-0.356,-0.21
CCTCGGAGCACAGAAGGTCAGAGCTGTCCGCTTT,3.08,2.63,2.37,0.0874,2.3,3.13,-0.478,-0.376
TCTAGTTGGTCAAAAGTCACACACTCGAAATGCG,1.01,1.34,1.06,1.33,1.55,0.553,0.457,0.578
CGTCCAAGGTCAAGGGTCAGTGAAGAGATGACGG,5.05,7.4,7.41,3.29,8.75,4.58,2.82,3.3
CCGACTGGGGCAGAACGGTTACCATACCATCCGG,0.0428,-0.0938,0.284,-1.04,-0.293,-0.413,-0.791,-0.33
CCGAGTAGATTATGGGGCATTCAGGCAACGGTGA,0.0129,-0.113,0.0692,0.349,-0.0432,0.271,-0.141,-0.481
TGAATGAGGTTTTAAGATCAGGGAACGTTGCAAA,-0.344,-0.157,-0.0698,-0.731,-0.145,0.308,-0.308,-0.172
CGACCAAGGTCAAAGGTCAGTGAAGAGATGACGG,5.51,8.66,8.05,3.97,10.4,4.71,2.27,3.83
CTCGAAAGGTCGTGCTCAGGTTAGTATACCAAAC,3.37,5.5,4.17,2.12,5.47,3.73,0.934,1.3
CAAACTTGGTCACCGGAAGGTCAAAGTCCGCATG,4.11,5.35,4.2,0.79,4.16,3.05,1.24,2.2
CCTACTGCGCCAAGGTCATTGATCAGTCAAAGCA,3.46,3.72,2.98,2.48,3.42,3.54,3.12,4.13
ACAAACAGGTGAGTGAAGGTAACTCAGCTGGACG,0.000775,0.131,0.536,-0.35,0.457,1.5,-0.581,-0.41
CGAGCTAGGTCAAGGACAGTGAATCTCCGCACGC,2.95,3.8,4.67,1.27,2.28,3.02,1.62,-0.0669
CCTACTGGGCAATTCAGAGGTCATTGATCATATG,3.57,3.21,2.73,0.679,3.76,2.98,1.16,3.05
GGAACGAGGGCAAAGATGATAGCATCTGTCGACG,0.55,1.1,1.59,2.33,1.02,0.506,-0.734,0.578

Sequence,PBM binding z-score [1],PBM binding z-score [2],PBM binding z-score [3],PBM binding z-score [4],PBM binding z-score [5],PBM binding z-score [6],PBM binding z-score [7],PBM binding z-score [8]
CCCATTAGTTGACCATAAGGGCAACCGAAGCTCG,2.53,1.4,0.963,0.208,0.666,2.07,1.89,1.05
CTCGCAAGGTCGTGCTCAGGTGAGTATACCAAAC,1.7,3.26,2.14,2.15,2.52,3.63,1.6,1.22
TCATATAGGTAAACAGGTGAGAGTCCGTAAGTTA,0.672,0.456,0.431,1.08,0.983,0.521,0.361,0.486
CCTATTAGTTAACCATAAGGGCAACCGAAGCTCG,1.66,0.813,1.14,0.665,0.518,1.9,1.31,0.663
CGTCAAAGTACAACTAAGGTAACGTAAAGCACGC,1.16,1.03,1.21,0.971,0.543,3.77,1.62,0.523
CAAACTAGGTCACAGGAAGGTCAAAGTCCGCATG,5.1,7.79,7,2.17,6.07,4.36,2.46,3.1
GCTGCTAGGCCAGGTTGGTCAGCTAACGGGTACG,6.85e-05,-0.5,-0.124,-0.332,-0.773,-0.787,-1.23,-0.861
TCAGACAGGTGGAGGTAACTCAGGTACGCAGTCG,0.41,-0.00603,-0.245,0.723,0.574,1.48,0.639,-0.21
CCGACCGGGGCAAAGGTTACCATACTCAGTACGA,2.34,3.83,2.02,0.0663,4.51,2.47,0.202,0.185
TCTTGTAGATCAAAAGGAGGTTAAGAAAGATCGA,0.201,0.79,0.0979,0.622,1.17,1.09,-0.613,0.16
TCTATTAGTTGAAGGTCAACCGACGAGTCCGTTT,4.21,4.22,4.39,2.25,4.15,3.13,1.93,3.45
GCATATAGGTAATACAAGGTGAAGGTCCGATTGT,1.04,0.61,0.653,0.103,0.694,4.08,1.09,-0.214
CCTGACAGGTGAAAGGTAACTCAGTCTGGTACGC,0.705,1.41,0.684,-0.145,1.95,0.905,-0.332,-0.107
CCAGACGGGTGAAAGGTAACTCAGTCTGGTACGC,0.112,0.694,0.136,-0.879,1.81,0.461,-0.444,-0.582
CGAACGAGGGCATGGGTTGATAGCAAATGCCGAT,1.27,1.31,1.55,1.93,1.26,1.52,0.384,1.72
CAAACTAGTTCACCGGAAGGTCAAAGTCCGCATG,4.92,6.9,4.99,2.8,4.73,3.73,1.72,3.2
ATCTCTAGGTAAGACTCAGTTCAGTGGAGAACGC,0.868,0.285,0.403,0.304,0.0842,0.884,0.583,1.57
CCTTACCGGTCACTCCAGGTTATAGCATCGGAGT,2.64,2.41,3.52,0.359,0.865,3.88,1.32,0.951
GCACCAAGGTGAATAGGTCGTTGATGAGTAGGCG,1.77,2.42,1.1,0.00127,1.77,1.63,0.229,-0.0787

Sequence,PBM binding z-score [1],PBM binding z-score [2],PBM binding z-score [3],PBM binding z-score [4],PBM binding z-score [5],PBM binding z-score [6],PBM binding z-score [7],PBM binding z-score [8]
AGTCAAAGTTCATCTAGGTAACCTAAGATATGCT,4.08,5.61,6.14,4.79,4.87,3.21,0.817,5.75
CCTACCAGGCCAGGGTCACTCAAGCATTTCGCTT,2.84,3.13,2.44,-0.231,3.18,2.98,1.56,1.29
GCTCGGATGACAAGGTCAGAGCTTTGTCCGTAGA,2.57,2.42,2.02,0.22,2.15,2.5,1.09,0.292
TGAATGACGTTATAAGATCAGGGAACGTTGCAAA,-0.513,0.43,0.292,-0.941,0.24,-0.021,-0.323,-0.203
TCTAGTTGGGCACGGAGGTCACACACGACGGGTA,4.1,4.07,3.83,0.548,4.43,3.34,1.83,2.63
CAGCCTAGGTCAGGGCCAGTCTAGGAGGAACGTT,2.6,2.83,3.7,-0.45,1.5,1.98,0.28,-0.275
TCGAGTAGGTTAGGGGCCTTCAGAATGGCGTCGA,-0.137,-0.483,-0.763,-0.0601,-0.143,-0.36,-0.629,-0.468
GCGACTGGGGCATCAGTAGGTTACCATAACTTAA,0.91,0.793,0.519,0.0645,0.498,0.632,-0.249,-0.583
ACTCACGGGTCAACGAGGTTATAGCACGCGTATA,3.5,5.72,4.98,2.83,6.42,4.03,1.03,4.51
ATCTCTAGGTAAAGATACTTCAGTGAATGCAAAT,-0.416,0.491,0.669,-0.0244,0.385,0.398,0.038,0.371
ACAGACAGGTTAGTGAAGGTAACTCAGCTGGACG,0.435,0.363,0.773,-0.188,0.511,2.2,-0.138,-0.0977
CGAACTACGTCAGAACAGGACAGTGAAGGATGAT,-0.0991,-0.0189,0.316,0.247,-0.063,0.397,-0.497,-0.159
AGAATGAGGTTACAAAAGATCAGGGAAACGCTTG,0.449,1.86,1.58,1.16,2.44,2.6,-0.0281,0.342
ATCGAAAGGTAGAGGTGAGTATAGAGAAAGGGAA,1.19,0.75,1.07,-0.488,0.652,0.94,0.25,0.0183
ATATGTAGGTTAGCCGGGGTCATTCAGACTAGGC,4.07,4.69,3.57,2.39,6.32,5.21,2.99,5.54
CCTACTGGGCCATCAGGTCATTGCTATCAACGTT,2.55,2.04,1.77,0.254,1.37,3.24,2.94,1.62
AGAATGAGGTAATACGTAGATCAGGGAAGAAAGT,-0.0706,0.35,0.314,-0.0157,0.428,1.39,0.304,-0.472
CGTCCAAGGTCAGCCGGTCAGTGAAAGCGACGTG,4.5,5.54,6.43,2.56,3.93,3.58,1.93,0.973
